Test [1] concerns the target POU1 (OCT1 POU domain) (human, UniProt P14859 260-458). Nature of the test: EMSA-SELEX-seq; no BOB1; 20 mM Tris-HCl pH 7.6, 140 mM NaCl, 10% glycerol, 0.5 mM EDTA, 0.05% Triton X-100, 0.1 mg/mL BSA, 0.1 mg/mL poly(dI-dC), 5 mM DTT, room temperature, 20 min; high values mean tight binding. Conditions: protein: recombinant; dsDNA, one strand shown. The method, boiled down: (§1)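 Binding preference means the percentage of sequenced 8-mers matching a motif pattern. Tagged POU-domain proteins (30 ng), expressed in E. coli BL21, purified under denaturing conditions and renatured, were mixed with 300 ng of a PCR-amplified double-stranded random 35-nt library, with or without 28 ng coactivator protein, for 20 min at RT in 20 μL Tris–HCl pH 7.6 binding buffer. Selection was repeated over four rounds of excising complex bands from native 6% PAGE, eluting and PCR amplification, followed by Illumina sequencing.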
A general note: Mobility shift assays separate free from complexed probe on a gel.

The target of test [2] is T1, POU2 (OCT2 POU domain) (human, UniProt P09086 175-386).
T1 sequence: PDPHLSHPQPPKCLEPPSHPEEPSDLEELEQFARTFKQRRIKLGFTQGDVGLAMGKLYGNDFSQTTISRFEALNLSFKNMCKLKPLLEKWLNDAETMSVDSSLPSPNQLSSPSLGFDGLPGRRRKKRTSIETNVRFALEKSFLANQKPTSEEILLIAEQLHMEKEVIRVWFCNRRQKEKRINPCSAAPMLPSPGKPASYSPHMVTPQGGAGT
The test is described as above. The settings on record: protein: recombinant; dsDNA, one strand shown. The method, boiled down: as §1

The target in test [3] is POU1 (OCT1 POU domain);BOB1 (OBF1, OCA-B) (human;human, UniProt P14859;Q16633 260-458;1-256, |). The test is described as follows: EMSA-SELEX-seq; with BOB1 (ternary complex band); 20 mM Tris-HCl pH 7.6, 140 mM NaCl, 10% glycerol, 0.5 mM EDTA, 0.05% Triton X-100, 0.1 mg/mL BSA, 0.1 mg/mL poly(dI-dC), 5 mM DTT, room temperature, 20 min; high values mean tight binding. Conditions: protein: recombinant;recombinant; copies: 1;1; dsDNA, one strand shown. The method, boiled down: as §1

Test [4] deals with T2, POU2 (OCT2 POU domain);BOB1 (OBF1, OCA-B) (human;human, UniProt P09086;Q16633 175-386;1-256, |).
T2 sequence 1: T1 sequence
T2 sequence 2: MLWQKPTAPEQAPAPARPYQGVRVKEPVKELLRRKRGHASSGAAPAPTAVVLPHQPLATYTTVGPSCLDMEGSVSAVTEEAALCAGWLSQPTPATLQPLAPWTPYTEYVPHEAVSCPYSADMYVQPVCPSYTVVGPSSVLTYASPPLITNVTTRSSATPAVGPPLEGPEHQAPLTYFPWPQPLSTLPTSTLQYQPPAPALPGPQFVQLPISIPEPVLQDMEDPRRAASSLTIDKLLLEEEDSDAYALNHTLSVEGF
The description is as above. Conditions: protein: recombinant;recombinant; copies: 1;1; dsDNA, one strand shown. The method, boiled down:
as §1

The values below come from PMC10812921, “Transcriptional Coactivator BOB1 (OBF1, OCA-B) Modulates the Specificity of DNA Recognition by the POU-Domain Factors OCT1 and OCT2 in a Monomeric Configuration”.

POU1 (OCT1 POU domain), sequence (P14859 260-458): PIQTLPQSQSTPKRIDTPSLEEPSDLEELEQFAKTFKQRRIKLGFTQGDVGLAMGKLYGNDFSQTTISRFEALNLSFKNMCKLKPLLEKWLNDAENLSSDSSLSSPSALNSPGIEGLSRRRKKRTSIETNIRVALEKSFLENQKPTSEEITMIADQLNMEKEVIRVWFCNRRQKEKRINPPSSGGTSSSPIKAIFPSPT

For ACTCGAAA, the binding signal in test [1] is 0.0271 % of ANNNNAAN 8-mers; in test [2], 0.0357 % of ANNNNAAN 8-mers; in test [3], 0.0293 % of ANNNNAAN 8-mers; in test [4], 0.0314 % of ANNNNAAN 8-mers.
As for ACGTGAAA, the binding signal is 0.0374 % of ANNNNAAN 8-mers in test [1], 0.0386 % of ANNNNAAN 8-mers in test [2], 0.0386 % of ANNNNAAN 8-mers in test [3] and 0.0297 % of ANNNNAAN 8-mers in test [4].
As to ACCTGAAA, the binding signal in test [1] is 0.0183 % of ANNNNAAN 8-mers; in test [2], 0.0247 % of ANNNNAAN 8-mers; in test [3], 0.0215 % of ANNNNAAN 8-mers; in test [4], 0.019 % of ANNNNAAN 8-mers.
In the same order, the values of AGTTGAAT are 0.0927 % of ANNNNAAN 8-mers, 0.119 % of ANNNNAAN 8-mers, 0.0667 % of ANNNNAAN 8-mers and 0.0834 % of ANNNNAAN 8-mers.
As for ACAGAAAA, the binding signal in test [1] was 0.0389 % of ANNNNAAN 8-mers; in test [2] it was 0.0472 % of ANNNNAAN 8-mers; in test [3] it was 0.0472 % of ANNNNAAN 8-mers; in test [4] it was 0.0322 % of ANNNNAAN 8-mers.
In the case of ACTTCAAC, the binding signal in test [1] is 0.0145 % of ANNNNAAN 8-mers; in test [2], 0.015 % of ANNNNAAN 8-mers; in test [3], 0.0121 % of ANNNNAAN 8-mers; in test [4], 0.0231 % of ANNNNAAN 8-mers.
As to ACTGGAAA, the binding signal is 0.0362 % of ANNNNAAN 8-mers in test [1], 0.0328 % of ANNNNAAN 8-mers in test [2], 0.0375 % of ANNNNAAN 8-mers in test [3] and 0.0429 % of ANNNNAAN 8-mers in test [4].
With AGATCAAA, the binding signal in test [1] was 0.0393 % of ANNNNAAN 8-mers; in test [2] it was 0.0483 % of ANNNNAAN 8-mers; in test [3], 0.0414 % of ANNNNAAN 8-mers; in test [4], 0.0355 % of ANNNNAAN 8-mers.
For AATAAAAG, the binding signal in test [1] was 0.106 % of ANNNNAAN 8-mers; in test [2], 0.121 % of ANNNNAAN 8-mers; in test [3] it was 0.118 % of ANNNNAAN 8-mers; in test [4], 0.101 % of ANNNNAAN 8-mers.
In the same order, the values of ACGTTAAA are 0.0412 % of ANNNNAAN 8-mers, 0.0506 % of ANNNNAAN 8-mers, 0.0371 % of ANNNNAAN 8-mers and 0.0421 % of ANNNNAAN 8-mers.
For AATTGAAC, the binding signal is 0.0492 % of ANNNNAAN 8-mers in test [1], 0.0575 % of ANNNNAAN 8-mers in test [2], 0.0386 % of ANNNNAAN 8-mers in test [3] and 0.052 % of ANNNNAAN 8-mers in test [4].
Regarding AACTGAAC, the binding signal is 0.0179 % of ANNNNAAN 8-mers in test [1], 0.019 % of ANNNNAAN 8-mers in test [2], 0.0168 % of ANNNNAAN 8-mers in test [3] and 0.0182 % of ANNNNAAN 8-mers in test [4].
In the same order, the values of ACATAAAA are 0.103 % of ANNNNAAN 8-mers, 0.114 % of ANNNNAAN 8-mers, 0.073 % of ANNNNAAN 8-mers and 0.0925 % of ANNNNAAN 8-mers.
In the same order, the values of AGTAGAAC are 0.0271 % of ANNNNAAN 8-mers, 0.0242 % of ANNNNAAN 8-mers, 0.0242 % of ANNNNAAN 8-mers and 0.0239 % of ANNNNAAN 8-mers.
As for AATACAAA, the binding signal was 0.134 % of ANNNNAAN 8-mers in test [1], 0.108 % of ANNNNAAN 8-mers in test [2], 0.148 % of ANNNNAAN 8-mers in test [3] and 0.121 % of ANNNNAAN 8-mers in test [4].
With ACCGGAAA, the binding signal in test [1] is 0.0271 % of ANNNNAAN 8-mers; in test [2], 0.0236 % of ANNNNAAN 8-mers; in test [3], 0.0265 % of ANNNNAAN 8-mers; in test [4], 0.0281 % of ANNNNAAN 8-mers.
For the sequence AATGGAAA, the binding signal was 0.242 % of ANNNNAAN 8-mers in test [1], 0.155 % of ANNNNAAN 8-mers in test [2], 0.268 % of ANNNNAAN 8-mers in test [3] and 0.164 % of ANNNNAAN 8-mers in test [4].
For ACTTAAAG, in that order: 0.0328 % of ANNNNAAN 8-mers, 0.0437 % of ANNNNAAN 8-mers, 0.0328 % of ANNNNAAN 8-mers and 0.0462 % of ANNNNAAN 8-mers.
For AACCTAAA, in that order: 0.0206 % of ANNNNAAN 8-mers, 0.0391 % of ANNNNAAN 8-mers, 0.0242 % of ANNNNAAN 8-mers and 0.0264 % of ANNNNAAN 8-mers.
As for ACTTCAAG, the binding signal in test [1] was 0.0194 % of ANNNNAAN 8-mers; in test [2], 0.0236 % of ANNNNAAN 8-mers; in test [3] it was 0.0168 % of ANNNNAAN 8-mers; in test [4] it was 0.0256 % of ANNNNAAN 8-mers.
With AAATAAAT, the binding signal in test [1] is 0.261 % of ANNNNAAN 8-mers; in test [2] it was 0.275 % of ANNNNAAN 8-mers; in test [3], 0.232 % of ANNNNAAN 8-mers; in test [4], 0.22 % of ANNNNAAN 8-mers.
As for AGTAAAAA, the binding signal in test [1] was 0.0911 % of ANNNNAAN 8-mers; in test [2] it was 0.0679 % of ANNNNAAN 8-mers; in test [3], 0.103 % of ANNNNAAN 8-mers; in test [4], 0.0578 % of ANNNNAAN 8-mers.
Take ATTCAAAC: the binding signal in test [1] was 0.153 % of ANNNNAAN 8-mers; in test [2], 0.15 % of ANNNNAAN 8-mers; in test [3], 0.199 % of ANNNNAAN 8-mers; in test [4] it was 0.125 % of ANNNNAAN 8-mers.
